Results on seven compounds are retold here after PubChem BioAssay (EPA / NIEHS).

As usually defined, the AC50 is the concentration giving half of the maximal activity seen.

Results filed as inconclusive are left out. Calls of active or inactive are those of the source. The calls were made as follows, unless noted: active = hit-call score of the fitted dose curve at least 0.9, where 1 is the maximum; inactive = score below 0.9.

The nature of test [1]: ACEA_ER_80hr: ACEA Biosciences xCELLigence Real-Time Cell Analysis on Estrogen Receptor Agonism for Proliferation (AID 2282667; active = hit-call score of the fitted dose curve at least 0.9, where 1 is the maximum). As to conditions: T47D proliferation, impedance (xCELLigence), 80 h. The gist of the method:
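Estrogen-driven proliferation is captured as electrode impedance in T47D cells 80 h after compound addition. Test articles ran at 8 concentrations, 1:4 dilutions from 100 uM final, in two replicate plates.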

Test [2] is described as follows: APR_HepG2_CellCycleArrest_24hr: Apredica 24-hour HepG2 Assay for Cell Cycle Arrest (AID 2282905).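 Also: cell cycle arrest scored as ratio of 2N to 4N nuclear DNA content.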 To be noted: imaging, actives raise or lower the signal. A digest of the protocol:
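After 24 h exposure at 0.39–200 uM in 0.5% DMSO, fixed cells received Hoechst 33342 staining. Imaging quantified per-nucleus DNA content; gain or loss fitted against DMSO controls.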

Test [3] is described as follows: APR_HepG2_NuclearSize_24hr: Apredica 24-hour HepG2 Assay for Nuclear Size (AID 2282907). To be noted: high-content imaging, actives raise or lower the signal. The gist of the method: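 Nuclear size from Hoechst 33342-stained, formaldehyde-fixed HepG2 nuclei imaged by high-content microscopy, after 24 h dosing at ten concentrations from 0.39 to 200 uM in 0.5% DMSO; gain or loss relative to DMSO baseline.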

Test [4] is described as follows: APR_HepG2_CellLoss_24hr: Apredica 24-hour HepG2 Assay for Cell Loss (AID 2282908).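 As to AC50: fit in both directions so a hit may be cell loss or gain.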 To be noted: high-content imaging. The gist of the method:
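Nuclei stained with Hoechst 33342 after formaldehyde fixation (3.7%) were imaged at 20x to count cells. Exposure lasted 24 hr, at ten concentrations from 0.39 to 200 uM in duplicate, with 0.5% v/v DMSO. Fit bidirectional, relative to DMSO.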

Test [5] is described as follows: APR_HepG2_MicrotubuleCSK_24hr: Apredica 24-hour HepG2 Assay for Microtubule CSK Stabilty (AID 2282909). As to conditions: HepG2 microtubule cytoskeleton imaging, actives raise or lower the signal. The gist of the method: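 Fixed HepG2 cells were stained for alpha-tubulin and imaged after 24 hr exposure to ten concentrations spanning 0.39–200 uM in 0.5% DMSO. Signal change was fitted in both directions relative to DMSO; taxol was the positive control.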

Test [6] is described as follows: APR_HepG2_MitoticArrest_24hr: Apredica 24-hour HepG2 Assay for Mitotic Arrest (AID 2282910). To be noted: high-content imaging, actives raise or lower the signal. A digest of the protocol:
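HepG2, 24 hr dosing, 0.39–200 uM, 0.5% DMSO final. Formaldehyde-fixed, Triton-permeabilised, anti-phospho-histone H3 plus Hoechst. ArrayScan imaging at 20x; bidirectional fit vs DMSO baseline.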

Test [7] is described as follows: APR_HepG2_MitoMembPot_24hr: Apredica 24-hour HepG2 Assay for Mitochondrial Membrane Potential (AID 2282911). To be noted: imaging, actives raise or lower the signal. The gist of the method:
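Mitochondrial dye uptake (MitoTracker Red CMXRos, 250 nM, 30 min pre-fixation) in HepG2 after 24 hr compound exposure, 0.39–200 uM; ArrayScan images at 20x, activity fitted in both directions relative to DMSO.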

Test [8] can be described thus: APR_HepG2_p53Act_24hr: Apredica 24-hour HepG2 Assay for p53 Activation (AID 2282913).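 Also: p53 protein immunofluorescence averaged per cell in HepG2 with Hoechst nuclei.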 To be noted: high-content imaging, actives raise or lower the signal. A digest of the protocol: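 Following 24 hr dosing of HepG2 at 0.39–200 uM, the cells undergo formaldehyde fixation, Triton permeabilization and multiplexed antibody labeling that includes p53 (Cy5). Signal from the imaging is referenced to DMSO solvent controls.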

Test [9] is described as follows: APR_HepG2_CellLoss_72hr: Apredica 72-hour HepG2 Assay for Cell Loss (AID 2282915). As to conditions: high-content imaging. The gist of the method:
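HepG2 cells exposed 72 h to compound at 0.39–200 uM (10 concentrations, duplicate) in 0.5% DMSO. Fixed with 3.7% formaldehyde and Hoechst 33342-stained. Imaged at 20x; nuclear count gives cell number, fitted bidirectionally versus DMSO.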

A short description of test [10]: APR_HepG2_P-H2AX_72hr: Apredica 72-hour HepG2 Assay for H2AX Phosphorylation (AID 2282916).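 Also: phospho-histone H2A.x immunostain intensity per cell marking DNA damage.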 To be noted: imaging, actives raise or lower the signal. A digest of the protocol: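 Phospho-histone H2A.x immunofluorescence, multiplexed with Hoechst and c-Jun, quantified by high-content imaging. Compounds applied to HepG2 for 72 h across ten concentrations (0.39–200 uM, 0.5% DMSO), in duplicate; DMSO baseline.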

A short description of test [11]: APR_HepG2_MitoMembPot_72hr: Apredica 72-hour HepG2 Assay for Mitochondrial Membrane Potential (AID 2282917). As to conditions: imaging, actives raise or lower the signal. A digest of the protocol: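 HepG2 cells dosed 72 hr with compound at 0.39–200 uM in duplicate, 0.5% v/v DMSO final. Mitochondria stained with 250 nM MitoTracker Red CMXRos for 30 min before formaldehyde fixation, imaged by high-content fluorescence; bidirectional fit versus DMSO.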

Test [12] in a line: APR_HepG2_MitoticArrest_72hr: Apredica 72-hour HepG2 Assay for Mitotic Arrest (AID 2282918). As to conditions: high-content imaging, actives raise or lower the signal. A digest of the protocol:
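Using high-content imaging of fixed HepG2 cells, phospho-histone H3 signal was measured following a 72 hr incubation with ten-point compound dilutions up to 200 uM. DMSO served as the negative control and baseline for bidirectional curve fitting.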

A short description of test [13]: APR_HepG2_MicrotubuleCSK_72hr: Apredica 72-hour HepG2 Assay for Microtubule CSK Stabilty (AID 2282919). As to conditions: HepG2 microtubule cytoskeleton, high-content imaging, actives raise or lower the signal. The gist of the method:
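HepG2, 72 hr cmpd exposure, 0.39–200 uM (10 pts, duplicate), 0.5% DMSO. 3.7% formaldehyde fix, 0.5% Triton perm, anti-alpha-tubulin/Cy5 plus Hoechst. HCS fluorescence intensity; bidirectional fit vs DMSO baseline; taxol as positive control.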

A short description of test [14]: APR_HepG2_P-H2AX_24hr: Apredica 24-hour HepG2 Assay for H2AX Phosphorylation (AID 2282920). As to conditions: high-content imaging, actives raise or lower the signal. The gist of the method: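 Human HepG2 liver cells, treated 24 hr with test chemicals (0.39–200 uM, final DMSO 0.5% v/v), are fixed and co-stained for phospho-H2A.x and c-Jun with Hoechst. Imaged intensity is fitted in both directions against DMSO controls.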

Test [15] is described as follows: APR_HepG2_StressKinase_72hr: Apredica 72-hour HepG2 Assay for Stress Kinase (AID 2282921). As to conditions: HepG2 stress kinase (phospho-c-Jun) imaging, actives raise or lower the signal. A digest of the protocol: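 Stress kinase signal is phospho-c-Jun immunofluorescence (1:500 primary, Cy3 secondary) in fixed, permeabilized human HepG2 cells imaged at 20x. Exposure lasted 72 hr over ten concentrations from 0.39 to 200 uM, 0.5% DMSO, in duplicate. Bidirectional fit versus DMSO.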

A short description of test [16]: APR_HepG2_StressKinase_24hr: Apredica 24-hour HepG2 Assay for Stress Kinase (AID 2282922). To be noted: HepG2 stress kinase (phospho-c-Jun) imaging, actives raise or lower the signal. The gist of the method: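 Read-out: phospho-c-Jun immunofluorescence (Cy3 secondary) quantified by high-content imaging at 20x, nuclei defined by Hoechst 33342. Human HepG2 liver cells dosed 24 hr, 0.39–200 uM, DMSO 0.5% v/v; gain or loss of signal fitted relative to DMSO.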

Test [17] is described as follows: APR_HepG2_MitoMass_72hr: Apredica 72-hour HepG2 Assay for Mitochondrial Mass (AID 2282924).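 Also: MitoTracker Red CMXRos stain intensity per cell imaged as mitochondrial mass.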 To be noted: high-content imaging, actives raise or lower the signal. The gist of the method: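 Read-out: MitoTracker Red fluorescence intensity from automated imaging (20x, six fields per well) in human HepG2 liver cells. Dosing ran 72 hr, 0.39–200 uM, 0.5% DMSO; bidirectional curve fitting versus DMSO baseline.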

A short description of test [18]: APR_HepG2_NuclearSize_72hr: Apredica 72-hour HepG2 Assay for Nuclear Size (AID 2282925). To be noted: high-content imaging, actives raise or lower the signal. A digest of the protocol: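 Read-out: nuclear diameter from Hoechst 33342 images (ArrayScan, 20x, six fields/well), via cell-cycle image analysis. HepG2 were dosed 0.39–200 uM for 72 hr in 0.5% DMSO. Bidirectional fit relative to DMSO.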

Test [19] in a line: APR_HepG2_MitoMass_24hr: Apredica 24-hour HepG2 Assay for Mitochondrial Mass (AID 2282912). As to conditions: high-content imaging, actives raise or lower the signal. A digest of the protocol:
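Endpoint is MitoTracker Red CMXRos (250 nM, 30 min, pre-fixation) intensity from 20x high-content imaging, nuclei located by Hoechst. Human HepG2 cells received ten concentrations from 0.39 to 200 uM in 0.5% DMSO for 24 hr, duplicate wells. Bidirectional fit relative to DMSO.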

A short description of test [20]: APR_HepG2_CellCycleArrest_72hr: Apredica 72-hour HepG2 Assay for Cell Cycle Arrest (AID 2282914). To be noted: high-content imaging, actives raise or lower the signal. A digest of the protocol:
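Using multiplexed high-content imaging, HepG2 nuclei stained with Hoechst 33342 (2 ug/mL) were analysed for DNA content after fixation and permeabilization. Treatment lasted 72 hr across 0.39–200 uM in duplicate with final DMSO 0.5% v/v; DMSO served as negative control.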

`c1ccc(C(O[C@@H]2CCCN(CCc3ccc4c(c3)OCO4)C2)c2ccccc2)cc1`: the result in test [1], in [3], in [7], in test [11], in [13] and in test [16] was inactive. The call in [18] was inactive. Moreover, the AC50 in [2] was 83.5 µM (active); in test [4], 99.9 µM (active); in [5], 88.3 µM (active); in test [6] it was 96.3 µM (active); in [8] it was 103 µM (active); in test [9], 98.3 µM (active). Moreover, the AC50 in test [10] was 96 µM (active); in [12] it was 57.8 µM (active); in test [14] it was 103 µM (active); in test [15], 100 µM (active); in test [17], 99.7 µM (active).
As for `O=S(=O)(O)c1ccc(N=Nc2c(O)ccc3cc(S(=O)(=O)O)ccc23)cc1`, the result in test [1], in [2], in test [3], in [4], in [5] and in test [6] was inactive. Also, the compound was classed as inactive in [7], in test [9], in [10], in [11], in test [12] and in [13]. In addition, the outcome in test [14], in [15], in test [16], in test [17] and in test [18] was inactive.
On to `c1ccc2ncccc2c1`, for which the outcome in test [1], in test [2], in test [3], in test [4], in [5] and in test [6] was inactive. Besides, the outcome in [7], in [8], in [9], in [10], in test [11] and in test [12] was inactive. For the same compound, the compound was classed as inactive in [13], in test [14], in test [15], in test [16], in [17] and in test [18].
Consider `CCCCCCCCN(C)C`, for which the outcome in [1], in test [2], in test [4], in test [5], in [6] and in [7] was inactive. The compound was classed as inactive in test [19], in test [8], in [9], in [10], in test [11] and in [12]. Further, the compound was classed as inactive in [13], in [14], in test [15], in test [16], in test [17] and in test [18].
As for `C[C@]12C=CC(=O)C=C1CC[C@H]1[C@@H]3C[C@@H](O)[C@](O)(C(=O)CO)[C@@]3(C)C[C@H](O)[C@@]12F`, in test [1], the half-maximal activity concentration (AC50) is 10.9 µM (active). For the same compound, the compound was called inactive in [2], in test [3], in test [4], in test [5], in test [6] and in [7]. Besides, the compound was called inactive in [8], in test [9], in [10], in [11], in [12] and in [13]. Also, the compound was called inactive in test [14], in test [15], in [16], in [17] and in test [18].
For the compound `Cc1nc(-c2ccccn2)ncc1C(=O)Nn1cc(C)c2cc(F)ccc21`, the compound was classed as inactive in test [1], in test [3], in test [5], in [10], in test [11] and in test [13]. The compound was called inactive in test [14], in test [15], in test [16], in test [17] and in test [18]. In addition, the AC50 is 99.5 µM (active) in test [2]; 88.7 µM (active) in test [4]; 101 µM (active) in test [6]; 100 µM (active) in test [7]; 55.3 µM (active) in [9]; 72.2 µM (active) in test [12].
Turning to `c1ccc2cc3ccccc3cc2c1`, the compound was classed as inactive in test [1], in test [5], in test [6], in test [7], in test [19] and in test [8]. Also, the compound was called inactive in [15], in test [16] and in test [18]. In addition, the AC50 in [2] is 106 µM (active); in test [4], 100 µM (active); in test [20] it was 110 µM (active); in test [9] it was 139 µM (active); in test [10] it was 112 µM (active); in test [14], 107 µM (active).
